The panel holds about 83,000 compounds, 20% with a hit somewhere; the sample as a whole holds those more often.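 Single-concentration screen, 48 h exposure, 96-well plates. Endpoint: percent growth. Below 10 = active.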 Activity calls are given as the source filed them.
What was measured:
Assay in all cases: NCI-60 one-dose screen, 48 h (100 = growth as untreated, 0 = no growth, -100 = all killed)
Conditions in all cases: 10 µM unless noted
SR leukemia = tested on: SR leukemia
RPMI-8226 leukemia = tested on: RPMI-8226 leukemia
OVCAR-8 ovarian = tested on: OVCAR-8 ovarian
OVCAR-4 ovarian = tested on: OVCAR-4 ovarian
SK-OV-3 ovarian = tested on: SK-OV-3 ovarian
IGROV1 ovarian = tested on: IGROV1 ovarian
OVCAR-3 ovarian = tested on: OVCAR-3 ovarian
HS 578T breast = tested on: HS 578T breast
NCI/ADR-RES ovarian = tested on: NCI/ADR-RES ovarian
T-47D breast = tested on: T-47D breast
BT-549 breast = tested on: BT-549 breast
MDA-MB-435 melanoma = tested on: MDA-MB-435 melanoma
SW-620 colon = tested on: SW-620 colon
MCF7 breast = tested on: MCF7 breast
HCT-116 colon = tested on: HCT-116 colon
HCC-2998 colon = tested on: HCC-2998 colon
KM12 colon = tested on: KM12 colon

Measured: growth

COc1cc(NS(C)(=O)=O)ccc1Cc1c2ccccc2nc2ccccc12
inactive: RPMI-8226 leukemia 22% | OVCAR-4 ovarian 38.8% | SK-OV-3 ovarian 18% | IGROV1 ovarian 36.5% | HS 578T breast 48% | NCI/ADR-RES ovarian 62.3% | T-47D breast 33.5% | MDA-MB-435 melanoma 51.1% | SW-620 colon 26.6% | MCF7 breast 28% | HCC-2998 colon 11.9% | KM12 colon 11.1%
active: SR leukemia -5.52% | OVCAR-8 ovarian 2.44% | OVCAR-3 ovarian -76.6% | BT-549 breast -13.9% | HCT-116 colon 0.0983%

COc1ccc(-c2cnc(-c3ccc(F)cc3)[nH]2)cc1
inactive: RPMI-8226 leukemia 44.5% | OVCAR-8 ovarian 103% | OVCAR-4 ovarian 98.3% | SK-OV-3 ovarian 121% | IGROV1 ovarian 95.3% | OVCAR-3 ovarian 91.3% | HS 578T breast 99.2% | NCI/ADR-RES ovarian 115% | T-47D breast 86.9% | BT-549 breast 314% | SW-620 colon 18.6% | MCF7 breast 26.3% | KM12 colon 30.6%
active: SR leukemia -29.7% | MDA-MB-435 melanoma -6.97% | HCT-116 colon -68.8% | HCC-2998 colon -10%

CC(CN(C)C)CN1c2ccccc2CCc2ccccc21 (configuration not stated)
inactive: SR leukemia 91.4% | RPMI-8226 leukemia 90.4% | OVCAR-8 ovarian 106% | OVCAR-4 ovarian 78.7% | SK-OV-3 ovarian 95% | IGROV1 ovarian 62% | OVCAR-3 ovarian 111% | HS 578T breast 86.4% | NCI/ADR-RES ovarian 76.4% | T-47D breast 78.1% | BT-549 breast 90.7% | MDA-MB-435 melanoma 72.4% | SW-620 colon 93.3% | MCF7 breast 96.3% | HCT-116 colon 53.2% | HCC-2998 colon 54.6% | KM12 colon 106%

CCOC(=O)NNc1nncc2ccccc12
inactive: SR leukemia 93.3% | RPMI-8226 leukemia 105% | OVCAR-8 ovarian 98.2% | OVCAR-4 ovarian 116% | SK-OV-3 ovarian 101% | IGROV1 ovarian 106% | OVCAR-3 ovarian 121% | HS 578T breast 98.9% | NCI/ADR-RES ovarian 103% | T-47D breast 94.8% | BT-549 breast 113% | MDA-MB-435 melanoma 100% | SW-620 colon 104% | MCF7 breast 105% | HCT-116 colon 106% | HCC-2998 colon 103% | KM12 colon 101%

O=C(COc1ccc(Cl)cc1)N1CCN(Cc2ccc3c(c2)OCO3)CC1
inactive: SR leukemia 97.8% | RPMI-8226 leukemia 88.7% | OVCAR-8 ovarian 91.8% | OVCAR-4 ovarian 94.5% | SK-OV-3 ovarian 93.5% | IGROV1 ovarian 106% | OVCAR-3 ovarian 99.2% | HS 578T breast 92.8% | NCI/ADR-RES ovarian 92.6% | T-47D breast 78.2% | BT-549 breast 98.3% | MDA-MB-435 melanoma 101% | SW-620 colon 97% | MCF7 breast 103% | HCT-116 colon 102% | HCC-2998 colon 99.9% | KM12 colon 102%

COc1ccc(C(=O)NC(=O)Nc2ccc3c(c2)NC(=O)/C3=C\c2[nH]c(C)c(CCC(=O)O)c2C)c(F)c1
inactive: SR leukemia 18.8% | RPMI-8226 leukemia 13% | OVCAR-4 ovarian 77% | SK-OV-3 ovarian 56.6% | IGROV1 ovarian 43% | OVCAR-3 ovarian 23.4% | NCI/ADR-RES ovarian 88.7% | T-47D breast 21.5% | BT-549 breast 11.2% | MDA-MB-435 melanoma 53.8% | SW-620 colon 38.5% | MCF7 breast 45.3% | HCT-116 colon 28.3% | HCC-2998 colon 46.8% | KM12 colon 15.5%
active: OVCAR-8 ovarian 8.62% | HS 578T breast -5.02%

CCOC(=O)c1[nH]c(-c2ccc(Cl)cc2)cc1-c1cccnc1
inactive: SR leukemia 12.9% | OVCAR-8 ovarian 39.3% | OVCAR-4 ovarian 51.1% | IGROV1 ovarian 43.9% | HS 578T breast 16.3% | NCI/ADR-RES ovarian 12.1% | BT-549 breast 29.4% | SW-620 colon 25.4% | MCF7 breast 22.2% | HCC-2998 colon 29.9% | KM12 colon 19.8%
active: RPMI-8226 leukemia 4.59% | SK-OV-3 ovarian 7.46% | OVCAR-3 ovarian -7.92% | T-47D breast 5.56% | MDA-MB-435 melanoma -38% | HCT-116 colon 9.8%

CC(C)(C)OC(=O)NCc1cccc(N=C=S)c1
inactive: OVCAR-8 ovarian 64.4% | OVCAR-4 ovarian 57.1% | SK-OV-3 ovarian 88.2% | IGROV1 ovarian 43.1% | OVCAR-3 ovarian 60.1% | HS 578T breast 66.1% | NCI/ADR-RES ovarian 71.3% | T-47D breast 11.2% | MDA-MB-435 melanoma 51% | SW-620 colon 60.2% | MCF7 breast 29.5% | HCT-116 colon 56.2% | HCC-2998 colon 57% | KM12 colon 51.6%
active: SR leukemia -4.27% | RPMI-8226 leukemia -38.9%

C=C1C(=O)O[C@H]2[C@H]1CC/C(COC(=O)c1cc(OC)c(OC)c(OC)c1)=C\CC[C@@]1(C)O[C@@H]21
inactive: OVCAR-4 ovarian 20.1% | SK-OV-3 ovarian 97.6% | HS 578T breast 32.9% | NCI/ADR-RES ovarian 10.9% | HCC-2998 colon 41.2% | KM12 colon 54.5%
active: SR leukemia -13.2% | RPMI-8226 leukemia -36.2% | OVCAR-8 ovarian -45.7% | IGROV1 ovarian -8.27% | OVCAR-3 ovarian -69.8% | T-47D breast -38.7% | BT-549 breast -42% | MDA-MB-435 melanoma -53% | SW-620 colon -49.5% | MCF7 breast -16.5% | HCT-116 colon -84.8%

c1ccc(-c2nc3sc(C(c4ccccc4)c4ccccc4)nn3c2-c2ccccc2)cc1
inactive: SR leukemia 80.6% | RPMI-8226 leukemia 108% | OVCAR-8 ovarian 104% | OVCAR-4 ovarian 103% | SK-OV-3 ovarian 94.7% | IGROV1 ovarian 86.4% | OVCAR-3 ovarian 100% | HS 578T breast 106% | NCI/ADR-RES ovarian 95.3% | T-47D breast 92.6% | BT-549 breast 96% | MDA-MB-435 melanoma 98.9% | SW-620 colon 91.6% | MCF7 breast 90.8% | HCT-116 colon 84% | HCC-2998 colon 109% | KM12 colon 96.1%

O=C(NOC1OC(CO)C(O)C(O)C1O)Nc1ccccc1 (configuration not stated)
inactive: SR leukemia 75.2% | RPMI-8226 leukemia 87.3% | OVCAR-8 ovarian 103% | OVCAR-4 ovarian 105% | SK-OV-3 ovarian 95.7% | IGROV1 ovarian 111% | OVCAR-3 ovarian 105% | HS 578T breast 103% | NCI/ADR-RES ovarian 109% | T-47D breast 78.7% | BT-549 breast 110% | MDA-MB-435 melanoma 102% | SW-620 colon 106% | MCF7 breast 87.9% | HCT-116 colon 105% | KM12 colon 105%

Nc1ncc(-c2ccc3ncnc(Nc4cncc(Cl)c4)c3c2)cn1
inactive: SR leukemia 73.8% | RPMI-8226 leukemia 50.1% | OVCAR-8 ovarian 76.8% | OVCAR-4 ovarian 66.8% | SK-OV-3 ovarian 46.5% | OVCAR-3 ovarian 59.9% | HS 578T breast 61.6% | NCI/ADR-RES ovarian 82.2% | BT-549 breast 64.2% | MDA-MB-435 melanoma 75.1% | SW-620 colon 95.8% | MCF7 breast 37.8% | HCT-116 colon 82.4% | HCC-2998 colon 79.7% | KM12 colon 82.5%
active: IGROV1 ovarian 7.85% | T-47D breast -7.28%

CC(C)NCC(O)COc1ccc(CC(N)=O)cc1 (configuration not stated)
inactive: SR leukemia 102% | RPMI-8226 leukemia 99.1% | OVCAR-8 ovarian 96.8% | OVCAR-4 ovarian 105% | SK-OV-3 ovarian 103% | IGROV1 ovarian 97.4% | OVCAR-3 ovarian 114% | HS 578T breast 104% | NCI/ADR-RES ovarian 104% | T-47D breast 98.9% | BT-549 breast 96.7% | MDA-MB-435 melanoma 107% | SW-620 colon 100% | MCF7 breast 98.1% | HCT-116 colon 99.2% | HCC-2998 colon 106% | KM12 colon 106%

O=C1c2ccccc2OC=C(c2ccccc2)N1CCCCNc1ccc(F)cc1
inactive: SR leukemia 81% | RPMI-8226 leukemia 69.8% | OVCAR-8 ovarian 80.6% | OVCAR-4 ovarian 89.9% | SK-OV-3 ovarian 67.9% | IGROV1 ovarian 81.9% | OVCAR-3 ovarian 110% | HS 578T breast 94.7% | NCI/ADR-RES ovarian 85.8% | T-47D breast 36.3% | BT-549 breast 59.1% | MDA-MB-435 melanoma 108% | SW-620 colon 103% | MCF7 breast 85.6% | HCT-116 colon 59.4% | HCC-2998 colon 104% | KM12 colon 84.4%

CC1CCc2cc(F)cc3c(=O)c(C(=O)O)cn1c23 (configuration not stated)
inactive: SR leukemia 95.4% | RPMI-8226 leukemia 105% | OVCAR-8 ovarian 97.5% | OVCAR-4 ovarian 111% | SK-OV-3 ovarian 108% | IGROV1 ovarian 109% | OVCAR-3 ovarian 114% | HS 578T breast 103% | NCI/ADR-RES ovarian 94.8% | T-47D breast 99.7% | BT-549 breast 104% | MDA-MB-435 melanoma 94.8% | SW-620 colon 106% | MCF7 breast 112% | HCT-116 colon 105% | HCC-2998 colon 105% | KM12 colon 102%

Nc1ncnc2c1c(-c1ccc(Oc3ccccc3)cc1)nn2C[C@H]1SSC[C@@H]1O
active: SR leukemia -49.4% | SK-OV-3 ovarian 1.91% | OVCAR-3 ovarian -62.4% | T-47D breast -20.3% | MDA-MB-435 melanoma -92.9%
inactive: RPMI-8226 leukemia 46.2% | OVCAR-8 ovarian 79.4% | OVCAR-4 ovarian 47.2% | IGROV1 ovarian 22% | HS 578T breast 68.3% | NCI/ADR-RES ovarian 76.5% | BT-549 breast 78.1% | SW-620 colon 51.1% | MCF7 breast 14.5% | HCT-116 colon 13% | HCC-2998 colon 72.1% | KM12 colon 32.6%

CCCC(=O)Oc1ccc(/C(=C(\C)c2ccc(OC)cc2)c2ccc(OCCN3CCCCC3)cc2)cc1
inactive: RPMI-8226 leukemia 56.9% | OVCAR-8 ovarian 90.4% | OVCAR-4 ovarian 75% | SK-OV-3 ovarian 79.9% | IGROV1 ovarian 89.9% | OVCAR-3 ovarian 89.4% | HS 578T breast 84.3% | NCI/ADR-RES ovarian 75.6% | T-47D breast 32.7% | BT-549 breast 82.2% | MDA-MB-435 melanoma 84.2% | SW-620 colon 87.5% | MCF7 breast 28.3% | HCT-116 colon 55.7% | HCC-2998 colon 91% | KM12 colon 75.6%
active: SR leukemia -14.9%
